Measurements published in PubChem BioAssay (NCI).
The panel holds about 79,000 compounds, 15% with a hit somewhere; the sample as a whole holds those more often. Values without a mark were called inactive. Active and inactive are the calls of the source. Cut-off read from the data, not from the text of the source: active = growth inhibition above about 70%; inactive = the rest.

assay: NCI Yeast Anticancer Drug Screen. Data for the mec2-1 strain (AID 157); settings: S. cerevisiae mec2-1 strain, at 33.0 µM, stronger effect = higher value
How it was run: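 Test agents were screened against the mec2-1 yeast strain, with defined DNA repair or cell cycle alteration. Growth was scored as inhibition against vehicle-only controls.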

| Structure (SMILES) | growth inhibition |
| --- | --- |
| COc1ccc2nc3cccc([N+](=O)[O-])c3c(NCCNCCN(C)C)c2c1 | -1% |
| Cc1cccc(/C=N/NC(=S)NC2CCCCC2)n1 | 11% |
| COC(=O)C(=O)c1c(-c2ccc(Cl)c(Cl)c2)[nH]c2[nH]n(-c3ccccc3)c(=O)c2c1=O | 57% |
| c1ccc([P+](CCN2Cc3ccccc3C2)(c2ccccc2)c2ccccc2)cc1 | 67% |
| Cc1cc(C)c2[s+]snc2c1 | 10% |
| CC(C)(Br)C(=O)/C=C/c1ccccc1 | 28% |
| Cc1ccc(S(=O)(=O)NC(=O)C2C(=O)CC3(CCCCC3)CC2=O)cc1 | 79% (active) |
| NC(=S)N1N=C2c3ccccc3CC[C@H]2[C@@H]1c1ccc(Cl)cc1 | 58% |
| O=[N+]([O-])/C=C/c1cc2ccc3ccccc3c2[nH]1 | 88% (active) |
| O=C1C(=C2CCCC2)CCC1CN1CCCCC1 (stereo unspecified) | 70% (active) |
| OC(CC(O)(C(F)(F)F)C(F)(F)F)c1ccc(C(O)CC(O)(C(F)(F)F)C(F)(F)F)cc1 (stereo unspecified) | 99% (active) |
| COc1cc2c(cc1OC)[C@@H](Nc1ccc(C#N)cc1)C1COC(=O)[C@@H]1C2c1cc(OC)c(O)c(OC)c1 (stereo partly specified) | 70% (active) |
| O=c1cccccc1[O-].O=c1cccccc1[O-].O=c1cccccc1[O-].[Eu+3] | 90% (active) |
| O=C1c2ccccc2C(=O)c2sc(Nc3ccccc3Cl)nc21 | 99% (active) |
| NC(CCCCCCCCCCCCC(N)C(=O)c1ccccc1)C(=O)c1ccccc1 (stereo unspecified) | 61% |
| CC1=C(C)C(=O)C2=C(OCCO2)C1=O | -1% |
| c1ccc(-c2cc(C3CO3)c3ccccc3n2)cc1 (stereo unspecified) | 7% |
| S=C1C(=Nc2ccccc2)N(c2ccccc2)/C(=N\c2ccccn2)N1c1ccccc1 | 99% (active) |

| Structure (SMILES) | growth inhibition |
| --- | --- |
| CCC(OC(C)=O)C1CC(C(C)C)CCC1C (stereo unspecified) | 9% |
| CC(C)=CCc1c2c(c(O)c3c(=O)c(-c4ccc(O)c(O)c4)coc13)C=CC(C)(C)O2 | 91% (active) |
| O=C(NC(N1CCN(c2cc3c(cc2F)c(=O)c(C(=O)O)cn3C2CC2)CC1)(C(F)(F)F)C(F)(F)F)c1ccccc1 | 35% |
| Fc1cc(F)c(F)c(S)c1F | 10% |
| COc1ccc2cc3c4cc5c(cc4cc[n+]3cc2c1OC)OCO5 | 89% (active) |
| CCCCCCCCNCCCCCCCC | 98% (active) |
| Nc1cc(Cl)ccc1Nc1ccccc1 | -33% |
| O=C(/C(=C/c1ccc(O)cc1)c1ccccc1)c1ccccc1 | 98% (active) |
| O=Cc1ccccc1C=O | 32% |
| C1=CCN([B-](c2ccccc2)[C+]2CCCCC2)C=C1 | 76% (active) |
| CC/C(=C(\c1ccccc1)c1ccc(OCC[N+](C)(C)C)cc1)c1ccccc1 | 99% (active) |
| O=S(=O)(c1cccc(C(F)(F)F)c1)N1c2ccccc2-n2cccc2C1c1cccnc1 (stereo unspecified) | 92% (active) |
| Nc1ccc2c(c1)C(=O)c1c(F)cccc1-2 | 13% |
| CN(C)/C(=N/C(=S)Nc1ccccc1)SCc1ccccc1 | 10% |
| CCN(CC)C(=S)N/N=C(\C)c1ccccc1O | 97% (active) |
| CC(C)OC(=O)NNc1cc(Cl)ccc1Cl | 33% |
| CC(C)CCC[C@@H](C)[C@H]1CC[C@H]2[C@@H]3CC[C@H]4C[C@H](N)CC[C@]4(C)[C@H]3CC[C@]12C | -2% |
| O=C1c2ccccc2-c2ccc(N=Cc3ccccc3)cc21 | 2% |
